From publication PMC7862700, “An all-to-all approach to the identification of sequence-specific readers for epigenetic DNA modifications on cytosine”

What was measured:
Assay in all cases: DAPPL (digital affinity profiling via proximity ligation, sequencing); 10 mM Tris-HCl pH 7.5, 50 mM NaCl, 1 mM DTT, 4% glycerol, room temperature, 30 min; GST-TFs on glutathione beads, 16-mer random dsDNA library, 0.1% formaldehyde crosslink after washing; high values mean tight binding
FEV = molecular target: T1, FEV (Homo sapiens, UniProt Q99581 1-238); settings: protein: recombinant; tags: N-terminal GST; dsDNA, one strand shown
T1 sequence: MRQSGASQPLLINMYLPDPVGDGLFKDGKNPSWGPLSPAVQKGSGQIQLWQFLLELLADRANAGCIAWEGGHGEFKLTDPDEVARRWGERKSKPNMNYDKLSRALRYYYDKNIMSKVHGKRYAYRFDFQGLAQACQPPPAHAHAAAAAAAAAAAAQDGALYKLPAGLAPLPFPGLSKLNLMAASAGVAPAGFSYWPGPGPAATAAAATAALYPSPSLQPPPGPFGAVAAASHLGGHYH
Method in brief: (§1)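 Human transcription factors fused to GST were expressed in yeast, captured on glutathione beads, given DNA barcodes and pooled with a GST-only negative control. Pools were incubated with 200 nmole of a 16-mer random double-stranded DNA library in Tris/NaCl/DTT/glycerol buffer at room temperature for 30 min. They were then washed, crosslinked with 0.1% formaldehyde, proximity-ligated (BsaI/T4 ligase, 1 h, 37 °C), PCR-amplified and sequenced on an Illumina NextSeq500. Binding signal is each 6-mer's read frequency for a factor divided by its frequency for the GST control.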

ETV5 = ETV5 (Homo sapiens, UniProt P41161 1-510); settings: protein: recombinant; tags: N-terminal GST; dsDNA, one strand shown
ETV5, sequence (P41161 whole entry): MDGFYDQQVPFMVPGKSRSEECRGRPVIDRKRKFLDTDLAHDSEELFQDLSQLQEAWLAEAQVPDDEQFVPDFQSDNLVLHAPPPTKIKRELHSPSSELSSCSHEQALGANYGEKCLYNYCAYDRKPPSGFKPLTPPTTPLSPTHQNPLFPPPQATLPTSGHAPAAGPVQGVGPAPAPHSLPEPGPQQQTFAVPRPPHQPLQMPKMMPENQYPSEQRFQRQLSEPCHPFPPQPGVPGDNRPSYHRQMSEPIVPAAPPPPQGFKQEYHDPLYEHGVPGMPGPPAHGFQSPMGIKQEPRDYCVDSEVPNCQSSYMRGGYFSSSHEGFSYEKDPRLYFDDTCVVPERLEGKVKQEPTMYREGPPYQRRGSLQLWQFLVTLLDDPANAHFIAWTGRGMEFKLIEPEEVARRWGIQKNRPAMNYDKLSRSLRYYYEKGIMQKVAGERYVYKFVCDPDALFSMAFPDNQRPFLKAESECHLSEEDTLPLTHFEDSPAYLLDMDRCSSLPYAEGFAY
Method in brief: as §1

HSF1 = HSF1 (Homo sapiens, UniProt Q00613 1-529); settings: protein: recombinant; tags: N-terminal GST; chain copies: 3; dsDNA, one strand shown
HSF1, sequence (Q00613 whole entry): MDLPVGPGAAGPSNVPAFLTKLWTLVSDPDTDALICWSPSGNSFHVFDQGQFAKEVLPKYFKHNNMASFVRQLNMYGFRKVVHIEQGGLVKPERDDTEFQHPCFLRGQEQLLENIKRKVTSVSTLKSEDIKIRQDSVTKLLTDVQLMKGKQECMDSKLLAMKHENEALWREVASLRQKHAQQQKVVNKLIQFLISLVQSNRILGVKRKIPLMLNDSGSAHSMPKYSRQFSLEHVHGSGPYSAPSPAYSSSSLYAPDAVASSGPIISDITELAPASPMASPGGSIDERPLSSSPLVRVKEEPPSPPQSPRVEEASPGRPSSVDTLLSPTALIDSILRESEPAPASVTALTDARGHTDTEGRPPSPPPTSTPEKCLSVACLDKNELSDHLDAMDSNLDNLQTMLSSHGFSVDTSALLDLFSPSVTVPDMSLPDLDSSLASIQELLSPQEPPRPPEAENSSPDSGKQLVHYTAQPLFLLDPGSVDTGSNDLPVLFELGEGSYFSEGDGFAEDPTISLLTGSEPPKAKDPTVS
Method in brief: as §1

SPIC = molecular target: T2, SPIC (Homo sapiens, UniProt Q8N5J4 1-248); settings: protein: recombinant; tags: N-terminal GST; dsDNA, one strand shown
T2 sequence: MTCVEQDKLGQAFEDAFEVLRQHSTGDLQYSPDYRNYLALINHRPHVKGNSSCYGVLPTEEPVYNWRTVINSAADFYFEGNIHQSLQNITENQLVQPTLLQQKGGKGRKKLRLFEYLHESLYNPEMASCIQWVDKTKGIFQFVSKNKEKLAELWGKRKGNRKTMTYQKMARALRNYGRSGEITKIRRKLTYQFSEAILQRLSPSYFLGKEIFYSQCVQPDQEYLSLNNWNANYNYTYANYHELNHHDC
Method in brief: as §1

ELF4 = ELF4 (Homo sapiens, UniProt Q99607 1-663); settings: protein: recombinant; tags: N-terminal GST; dsDNA, one strand shown
ELF4, sequence (Q99607 whole entry): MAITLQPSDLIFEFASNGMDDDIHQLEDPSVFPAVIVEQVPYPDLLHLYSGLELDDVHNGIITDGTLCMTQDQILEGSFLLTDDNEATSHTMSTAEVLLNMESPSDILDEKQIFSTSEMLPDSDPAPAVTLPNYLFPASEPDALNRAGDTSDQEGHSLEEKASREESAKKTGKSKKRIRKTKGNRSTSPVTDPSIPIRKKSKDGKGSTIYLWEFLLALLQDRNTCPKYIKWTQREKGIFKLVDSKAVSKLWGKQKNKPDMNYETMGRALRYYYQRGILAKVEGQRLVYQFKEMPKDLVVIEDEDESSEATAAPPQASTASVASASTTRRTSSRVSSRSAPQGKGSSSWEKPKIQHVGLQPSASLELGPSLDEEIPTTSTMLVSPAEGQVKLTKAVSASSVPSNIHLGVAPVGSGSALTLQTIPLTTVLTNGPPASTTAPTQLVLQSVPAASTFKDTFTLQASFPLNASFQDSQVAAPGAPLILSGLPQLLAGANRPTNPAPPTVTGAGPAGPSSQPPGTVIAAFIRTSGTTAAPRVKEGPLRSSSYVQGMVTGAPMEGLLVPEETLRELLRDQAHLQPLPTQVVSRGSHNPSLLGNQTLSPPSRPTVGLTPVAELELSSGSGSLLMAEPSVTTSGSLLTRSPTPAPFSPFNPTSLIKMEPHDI
Method in brief: as §1

ELK4 = molecular target: T3, ELK4 (Homo sapiens, UniProt P28324-2 1-405); settings: protein: recombinant; tags: N-terminal GST; dsDNA, one strand shown
T3 sequence: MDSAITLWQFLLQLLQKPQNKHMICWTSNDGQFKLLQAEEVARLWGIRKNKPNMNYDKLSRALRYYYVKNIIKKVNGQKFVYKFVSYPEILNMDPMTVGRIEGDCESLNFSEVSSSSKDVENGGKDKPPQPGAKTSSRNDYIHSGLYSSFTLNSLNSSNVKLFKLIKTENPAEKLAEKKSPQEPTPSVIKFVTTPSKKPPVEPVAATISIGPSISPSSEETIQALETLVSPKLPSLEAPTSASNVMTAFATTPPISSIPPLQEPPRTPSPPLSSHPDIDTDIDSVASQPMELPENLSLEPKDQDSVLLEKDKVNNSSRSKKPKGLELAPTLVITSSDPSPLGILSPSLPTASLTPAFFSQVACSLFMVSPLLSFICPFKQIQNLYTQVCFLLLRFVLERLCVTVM
Method in brief: as §1

ETV2 = molecular target: T4, ETV2 (Homo sapiens, UniProt O00321 1-342); settings: protein: recombinant; tags: N-terminal GST; dsDNA, one strand shown
T4 sequence: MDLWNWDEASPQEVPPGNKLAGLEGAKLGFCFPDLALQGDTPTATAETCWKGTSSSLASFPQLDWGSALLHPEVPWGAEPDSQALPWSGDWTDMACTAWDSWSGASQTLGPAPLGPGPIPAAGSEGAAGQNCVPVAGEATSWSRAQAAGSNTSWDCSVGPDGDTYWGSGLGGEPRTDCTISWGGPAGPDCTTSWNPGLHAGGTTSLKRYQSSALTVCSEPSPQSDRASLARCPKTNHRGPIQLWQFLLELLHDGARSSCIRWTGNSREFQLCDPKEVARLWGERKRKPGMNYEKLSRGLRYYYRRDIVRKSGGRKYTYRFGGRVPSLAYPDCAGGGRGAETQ
Method in brief: as §1

ELF3 = molecular target: T5, ELF3 (Homo sapiens, UniProt P78545 1-371); settings: protein: recombinant; tags: N-terminal GST; dsDNA, one strand shown
T5 sequence: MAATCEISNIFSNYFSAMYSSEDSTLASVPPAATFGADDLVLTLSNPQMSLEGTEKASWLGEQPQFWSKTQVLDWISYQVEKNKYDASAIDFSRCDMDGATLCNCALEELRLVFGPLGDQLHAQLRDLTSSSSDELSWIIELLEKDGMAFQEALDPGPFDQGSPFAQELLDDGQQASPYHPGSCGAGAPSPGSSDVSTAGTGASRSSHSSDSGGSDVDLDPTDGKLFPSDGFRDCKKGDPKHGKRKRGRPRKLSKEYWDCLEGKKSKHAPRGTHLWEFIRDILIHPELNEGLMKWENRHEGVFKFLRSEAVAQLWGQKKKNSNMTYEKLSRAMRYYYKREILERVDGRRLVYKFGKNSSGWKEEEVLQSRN
Method in brief: as §1

CRX = CRX (Homo sapiens, UniProt O43186 1-299); settings: protein: recombinant; tags: N-terminal GST; dsDNA, one strand shown
CRX, sequence (O43186 whole entry): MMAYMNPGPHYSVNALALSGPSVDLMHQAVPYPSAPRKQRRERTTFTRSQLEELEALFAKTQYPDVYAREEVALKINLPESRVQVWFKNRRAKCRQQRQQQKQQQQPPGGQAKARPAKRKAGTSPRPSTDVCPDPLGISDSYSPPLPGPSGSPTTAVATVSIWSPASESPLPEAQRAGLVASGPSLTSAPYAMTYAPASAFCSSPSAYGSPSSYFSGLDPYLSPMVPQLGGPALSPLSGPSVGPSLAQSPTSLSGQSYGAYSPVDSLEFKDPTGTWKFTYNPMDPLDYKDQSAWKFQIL
Method in brief: as §1

ETV1 = ETV1 (Homo sapiens, UniProt P50549 1-477); settings: protein: recombinant; tags: N-terminal GST; dsDNA, one strand shown
ETV1, sequence (P50549 whole entry): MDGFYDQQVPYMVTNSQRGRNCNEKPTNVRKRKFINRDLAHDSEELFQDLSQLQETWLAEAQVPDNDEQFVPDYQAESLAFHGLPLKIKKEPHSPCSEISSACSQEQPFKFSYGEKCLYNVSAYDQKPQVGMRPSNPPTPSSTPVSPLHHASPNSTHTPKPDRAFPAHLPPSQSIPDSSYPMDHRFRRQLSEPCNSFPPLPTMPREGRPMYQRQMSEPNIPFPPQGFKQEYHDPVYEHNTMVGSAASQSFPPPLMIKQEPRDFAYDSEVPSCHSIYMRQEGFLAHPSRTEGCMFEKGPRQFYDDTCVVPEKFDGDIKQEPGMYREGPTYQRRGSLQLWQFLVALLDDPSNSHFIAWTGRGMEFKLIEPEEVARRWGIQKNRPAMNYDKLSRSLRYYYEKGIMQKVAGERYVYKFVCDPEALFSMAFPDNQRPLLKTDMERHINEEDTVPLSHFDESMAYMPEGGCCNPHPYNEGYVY
Method in brief: as §1

TCCCTA
binding signal (FEV): 1.2 fold enrichment (6-mer frequency, TF over GST control)
binding signal (ETV5): 1.43 fold enrichment (6-mer frequency, TF over GST control)
binding signal (HSF1): 1.32 fold enrichment (6-mer frequency, TF over GST control)
binding signal (SPIC): 1.31 fold enrichment (6-mer frequency, TF over GST control)
binding signal (ELF4): 1.31 fold enrichment (6-mer frequency, TF over GST control)
binding signal (ELK4): 1.19 fold enrichment (6-mer frequency, TF over GST control)
binding signal (ETV2): 1.25 fold enrichment (6-mer frequency, TF over GST control)
binding signal (ELF3): 1.36 fold enrichment (6-mer frequency, TF over GST control)
binding signal (CRX): 1.47 fold enrichment (6-mer frequency, TF over GST control)
binding signal (ETV1): 1.32 fold enrichment (6-mer frequency, TF over GST control)
